Bioassay records (PubChem BioAssay)
Jurkat NFkB inh: inhibitors of induced NF-kB luciferase reporter, primary screen, TCR NF-kB activation inhibitor project, cell-based, luminescence, uHTS. Jurkat, PMA/ionomycin-induced NF-kB luciferase reporter. inhibition, % at 4 µM. hit rate 0.53% among 330,000. AID 435003, 2010; in the data active means inhibition above about 50%
TMEM16A inh: TMEM16A chloride channel inhibitors, primary screen, cell-based, HTS; Anoctamin-1 (Mus musculus), Q8BHY3; HEK293 TMEM16A/YFP iodide influx fluorescence, ionomycin; normalized B-score (activity score, 25-100; higher = stronger inhibition) at 10 µM; hit rate 1.2% among 310,000;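 active means ratio plate-corrected score three or more library SD toward inhibition, starting fluorescence score within five deviations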;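 further: score derived from kinetic fluorescence span divided by baseline fluorescence per well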
aSyn 5UTR inh: MLPCN primary screen, SNCA 5' untranslated region; alpha-synuclein 5'UTR reporter, inhibitor activity; inhibition, % (tested at 7.5 µM); hit rate 0.82% among 300,000; AID 1813, 2009; in the data active means inhibition above about 60%;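 further: H4 neuroglioblastoma cells stably carrying SNCA 5'UTR luciferase fusion; 0% = DMSO wells and 100% = positive control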
697 NFkB inh: inhibitors of PMA/ionomycin-induced NF-kB reporter, 697 cells, primary screen, B-cell NF-kB inhibitor project, cell-based, luminescence, uHTS. 697 B-cell NF-kB luciferase reporter, 16 h. inhibition, % at 4 µM. hit rate 0.33% among 330,000; in the data active means inhibition above about 35%
ANO1 activ: TMEM16A chloride channel activators or potentiators, primary screen, cell-based, HTS; Anoctamin-1 (Mus musculus), Q8BHY3; HEK293 TMEM16A/YFP-H148Q/I152L, iodide quench fluorescence; stronger effect = lower value; B-score at 10 µM; hit rate 0.3% among 340,000;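 active means fluorescence-ratio B-score plate-corrected deviation score at least 3 library SD below zero, with starting fluorescence score within 5 deviations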;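 further: channel opened by trigger with iodide after compound preincubation; score built on the fluorescence ratio of max minus min over baseline; more negative score means more quench and so TMEM16A activation or potentiation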
KLF5 inh: KLF5 expression inhibitors, primary screen, DLD-1 cells, luminescence | DLD-1 KLF5 promoter-luciferase reporter | hit rate 0.23% among 290,000 | inhibition, % at 5 µM;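 active means inhibition above a per-plate limit of that plate's mean compound inhibition plus 3 SD, cut at about 60% in these data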;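 further: 0% = DMSO wells and 100% = LY294002 at 200 µM; higher means less KLF5 promoter-driven luciferase light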
Numbers without * were called inactive. Most compounds without a hit are left out; they make up all but 2.5% or so of the library.

Results for Cc1cc(Cl)ccc1OCC(=O)Nc1ccncc1 ?
Jurkat NFkB inh: 14.3; TMEM16A inh: 25*; aSyn 5UTR inh: -81.4; 697 NFkB inh: -4.6; ANO1 activ: inactive; KLF5 inh: -36.3

Results for Cc1ccc(NC(=O)CN2C(=O)S/C(=C/c3ccc(-c4cc(C(=O)O)ccc4C)o3)C2=O)cc1C ?
Jurkat NFkB inh: -3.2; TMEM16A inh: 100*; aSyn 5UTR inh: 24.4; 697 NFkB inh: 13.1; ANO1 activ: inactive; KLF5 inh: -12.8

Results for COc1cccc(CNC(=O)CNS(=O)(=O)c2ccc(Br)s2)c1 ?
Jurkat NFkB inh: -16.8; TMEM16A inh: inactive; aSyn 5UTR inh: -0.4; 697 NFkB inh: -11.2; ANO1 activ: inactive; KLF5 inh: -6.3

How did Cc1ccc(COn2c(-c3ccc(Cl)cc3)nc3ccc([N+](=O)[O-])cc32)cc1 do in these assays?
Jurkat NFkB inh: -148.1; TMEM16A inh: inactive; aSyn 5UTR inh: -198.2; 697 NFkB inh: -168.4; ANO1 activ: inactive; KLF5 inh: -128.8

Results for CC1(C)OC(=CC=Nc2ccc(Cl)cc2)OC1(C)C ?
Jurkat NFkB inh: 18.6; TMEM16A inh: inactive; aSyn 5UTR inh: 102.9*; 697 NFkB inh: 12.9; ANO1 activ: inactive; KLF5 inh: 8.4

Results for CSc1cccc(NS(=O)(=O)c2ccc3c(c2)CCN3C(C)=O)c1 ?
Jurkat NFkB inh: 32.6; TMEM16A inh: 25*; aSyn 5UTR inh: -4.0; 697 NFkB inh: 6.6; ANO1 activ: inactive; KLF5 inh: 41.9

Results for CC(=O)c1sc(Nc2nc3ccc(F)cc3s2)nc1C ?
Jurkat NFkB inh: -69.6; TMEM16A inh: 25*; aSyn 5UTR inh: -216.3; 697 NFkB inh: -199.3; ANO1 activ: inactive; KLF5 inh: -135.1

Results for CCOc1ccc(C(C(=O)NC2CCCC2)N(C(=O)c2snc(C(N)=O)c2N)c2cccc(O)c2)cc1 (stereo unspecified) ?
Jurkat NFkB inh: 5.0; TMEM16A inh: inactive; aSyn 5UTR inh: 21.5; 697 NFkB inh: 13.3; ANO1 activ: inactive; KLF5 inh: 14.7

Results for CN1C(=O)/C(=C\c2ccccc2OCc2ccccc2)SC1=S ?
Jurkat NFkB inh: -6.9; TMEM16A inh: inactive; aSyn 5UTR inh: -19.8; 697 NFkB inh: 3.0; ANO1 activ: inactive; KLF5 inh: 4.0

Results for COc1ccc(N/N=C(/N=Nc2nc(C)cc(=O)[nH]2)c2ccccc2)cc1 ?
Jurkat NFkB inh: -15.1; TMEM16A inh: inactive; aSyn 5UTR inh: 85.1*; 697 NFkB inh: -131.9; ANO1 activ: inactive; KLF5 inh: -71.0

What do the screens show for `Cc1ccc(/C=C2\S/C(=N/S(=O)(=O)c3cccs3)NC2=O)cc1`?
Jurkat NFkB inh: 5.5; TMEM16A inh: 25*; aSyn 5UTR inh: -3.8; 697 NFkB inh: 11.5; ANO1 activ: inactive; KLF5 inh: -17.9

Results for CC(=O)c1ccc(S(=O)(=O)N2CCC(NC(=O)Nc3cccc(F)c3)CC2)cc1 ?
Jurkat NFkB inh: -7.7; TMEM16A inh: inactive; aSyn 5UTR inh: 13.2; 697 NFkB inh: 11.7; ANO1 activ: -7.89*; KLF5 inh: -4.0

What do the screens show for `CCOc1ccc(N(CC(=O)NC2CCCCC2)C(=O)CNC(=O)c2cccs2)cc1`?
Jurkat NFkB inh: 3.8; TMEM16A inh: inactive; aSyn 5UTR inh: 12.6; 697 NFkB inh: -3.2; ANO1 activ: inactive; KLF5 inh: 9.5

Results for S=C(NCc1ccco1)N1CCN(c2nc(-c3ccccc3)cs2)CC1 ?
Jurkat NFkB inh: -4.5; TMEM16A inh: inactive; aSyn 5UTR inh: 6.8; 697 NFkB inh: 15.2; ANO1 activ: inactive; KLF5 inh: -26.7

Results for Cc1cccc2sc(NNC(=O)c3ccc(S(=O)(=O)N4CCc5ccccc5C4)cc3)nc12 ?
Jurkat NFkB inh: 3.0; TMEM16A inh: inactive; aSyn 5UTR inh: 66.9*; 697 NFkB inh: -5.3; ANO1 activ: inactive; KLF5 inh: 24.6

How did Cn1c(=O)c2c3c(sc2n2cnnc12)CCC3 do in these assays?
Jurkat NFkB inh: -7.8; TMEM16A inh: 25*; aSyn 5UTR inh: 14.5; 697 NFkB inh: 15.1; ANO1 activ: inactive; KLF5 inh: -22.1

What do the screens show for `CC(/C=N/NC(=O)c1cccs1)=C\c1ccccc1`?
Jurkat NFkB inh: -110.6; TMEM16A inh: inactive; aSyn 5UTR inh: -99.2; 697 NFkB inh: -200.1; ANO1 activ: inactive; KLF5 inh: -106.3

What do the screens show for `Cc1ccc(S(=O)(=O)Oc2ccccc2)cc1`?
ANO1 activ: inactive

How did CCC(=O)Nc1nc(-c2ccc3c(c2)CC(C)N3S(C)(=O)=O)cs1 (stereo unspecified) do in these assays?
Jurkat NFkB inh: -12.5; TMEM16A inh: inactive; aSyn 5UTR inh: -70.0; 697 NFkB inh: 3.8; ANO1 activ: inactive; KLF5 inh: -86.2

What do the screens show for `Nc1nc(Sc2ccc([N+](=O)[O-])c3nonc23)c2[nH]cnc2n1`?
ANO1 activ: -6.05*

How did COc1ccc(CCNC(=O)CSc2nc(-c3ccco3)cc(C(F)(F)F)n2)cc1 do in these assays?
Jurkat NFkB inh: -10.9; TMEM16A inh: inactive; aSyn 5UTR inh: -10.1; 697 NFkB inh: -5.9; ANO1 activ: inactive; KLF5 inh: -3.3

How did COc1cccc2oc3cc(C#Cc4ccccn4)ccc3c(=O)c12 do in these assays?
Jurkat NFkB inh: -96.3; TMEM16A inh: inactive; aSyn 5UTR inh: -194.5; 697 NFkB inh: -106.1; KLF5 inh: -115.6

Results for COc1ccccc1OCCNC(=O)CN1C(=O)NC2(CCCC2)C1=O ?
Jurkat NFkB inh: 9.3; 697 NFkB inh: 10.6; ANO1 activ: inactive

How did O=C(NC(=S)Nc1ccccc1N1CCCC1)c1ccco1 do in these assays?
Jurkat NFkB inh: 4.3; TMEM16A inh: inactive; aSyn 5UTR inh: 50.4; 697 NFkB inh: -24.2; ANO1 activ: -6.9*; KLF5 inh: 19.5

How did Cc1ccc(C)c(NC(=S)NC(NC(=O)N(C)C)C(Cl)(Cl)Cl)c1 (stereo unspecified) do in these assays?
Jurkat NFkB inh: 11.8; TMEM16A inh: inactive; aSyn 5UTR inh: -2.7; 697 NFkB inh: 10.1; ANO1 activ: inactive; KLF5 inh: 15.6

What do the screens show for `CC(C)CN(C(=O)COC(=O)CSc1ccc([N+](=O)[O-])cc1)C1CCS(=O)(=O)C1` (stereo unspecified)?
Jurkat NFkB inh: -12.6; TMEM16A inh: inactive; aSyn 5UTR inh: 5.3; 697 NFkB inh: 7.3; ANO1 activ: inactive

Results for COc1ccc(OC)c(C(=O)NC2CC(C)(C)Cc3c2cnn3-c2ccccc2)c1 (stereo unspecified) ?
Jurkat NFkB inh: -6.7; TMEM16A inh: inactive; aSyn 5UTR inh: 67.2*; 697 NFkB inh: -162.4; ANO1 activ: inactive; KLF5 inh: -7.9

How did Cc1cccc(-c2onc3ccc(C(=O)/C=C/N(C)C)cc23)c1 do in these assays?
Jurkat NFkB inh: -14.8; TMEM16A inh: inactive; aSyn 5UTR inh: -30.6; 697 NFkB inh: -72.3; ANO1 activ: inactive; KLF5 inh: -107.2

How did Cc1nc2sc(-c3ccccc3)cc2c(=O)n1N do in these assays?
Jurkat NFkB inh: -52.1; TMEM16A inh: inactive; aSyn 5UTR inh: 75.4*; 697 NFkB inh: -88.6; ANO1 activ: inactive; KLF5 inh: 6.0

How did CN1C(=O)/C(=C\c2cc(N=Nc3ccccc3)ccc2O)SC1=S do in these assays?
Jurkat NFkB inh: 5.8; TMEM16A inh: 100*; aSyn 5UTR inh: 24.3; 697 NFkB inh: -8.8; ANO1 activ: inactive; KLF5 inh: 5.0
